# Inconclusive results are not listed. Where a call stands in place of a potency, no number is given. Activity calls are given as the source filed them. Calls come from the whole dose curve; as a rule, active = well fitted activation curve with a large enough effect in the repeat runs; inconclusive = weak or mixed curves; inactive = flat fitted curve, though single readings scatter.
# Experiment: A CellTox Green Cytotoxicity Assay to monitor cytotoxicity in HEK293 cells - 16 hour (AID 1224888); note: nearly all actives have a fitted effect of over 35% in size
# Settings: CellTox Green fluorescence; series mostly up to 76.8 µM
# Text: National Center for Advancing Translational Sciences [NCATS]
# NIH Chemical Genomics Center [NCGC]
# U.S. Environmental Protection Agency [EPA]
# National Institutes of Environmental Health Sciences [NIEHS]
# National Toxicology Program [NTP]
# Cell-based models are critical for drug discovery. Determining the natural cytotoxic effects resulting from test compounds is an essential research activity. A CellTox Green Cytotoxicity Assay to monitor cytotoxicity in real time of continues cell culture during 40 hours of the compound treatment was used to screen Tox21 10K library compounds in Hek293 cells. CellTox Green Cytotoxicity Assay is a nonlytic, homogeneous, biofluorescent method to measure cytotoxicity in cell culture after experimental manipulation. The assay system uses a proprietary asymmetric cyanine dye that is excluded from viable cells but preferentially stains the dead cell's DNA. […] Viable cells produce no appreciable increases in fluorescence. Therefore, the fluorescence signal produced by the binding interaction with dead cell DNA is proportional to cytotoxicity.
# The mixture of Hek293 cell suspension and reagents were dispensed at 600cells/6 ul/well in 1536-well tissue culture treated black solid bottom plates using a Multidrop dispenser. After the assay plates were incubated at a 37 C/5% CO2 incubator for 5 hours, 23 nL of compounds dissolved in DMSO, positive and negative controls was transferred to the assay plate by a pintool work station. The plates were incubated at 37 C for 40 hours. The fluorescence intensity were measured at 0h, 8h, 16h, 24h, 32h and 40h time points using ViewLux plate reader during compound treatment.
row,Structure (SMILES),Potency
1,C#CC(C)(C)NC(=O)c1cc(Cl)cc(Cl)c1,inactive
2,CN(C)N=O,inactive
3,O=Cc1cccc(Oc2ccccc2)c1,inactive
4,Nc1ccccc1C(=O)O,inactive
5,Clc1ccc(Cl)cc1,inactive
6,Cc1ccc([N+](=O)[O-])cc1C,inactive
7,Cc1ccccc1O,inactive
8,CC(C)OC(=O)Nc1cccc(Cl)c1,inactive
9,ClCCBr,inactive
10,O=S(=O)(c1ccc(O)cc1)c1ccc(O)cc1,inactive
11,OC(O)C(Cl)(Cl)Cl,inactive
12,CC1C=[C-]C=C1.[C-]#[O+].[C-]#[O+].[C-]#[O+].[Mn],inactive
13,CCOC(=O)c1ccccc1C(=O)OCC,inactive
14,CCCCCCCCCl,inactive
15,O=C(NC(=O)c1c(F)cccc1F)Nc1cc(Cl)c(OC(F)(F)C(F)C(F)(F)F)cc1Cl (stereo not given),inactive
16,CCCN(CCC)c1c([N+](=O)[O-])cc(C(F)(F)F)cc1[N+](=O)[O-],inactive
17,ClCc1cccnc1,inactive
18,Cn1cc(-c2ccccc2)c(=O)c(-c2cccc(C(F)(F)F)c2)c1,inactive
19,CN(N=O)c1ccccc1,inactive
20,C[C@]12CC[C@H]3[C@@H](CC[C@@]45O[C@@H]4C(O)=C(C#N)C[C@]35C)[C@@H]1CC[C@@H]2O,inactive

row,Structure (SMILES),Potency
1,O=c1[nH]c(=O)[nH]c(=O)[nH]1,inactive
2,Nc1ccc(Br)cc1,inactive
3,CC(C)(Cl)Cl,inactive
4,CCCCN(CC)C(=O)SCCC,inactive
5,[N-]=[N+]=[N-],inactive
6,c1ccc(-c2ccccc2)cc1,inactive
7,CCCC1COC(Cn2cncn2)(c2ccc(Cl)cc2Cl)O1 (stereo not given),inactive
8,COP(N)(=O)SC (stereo not given),inactive
9,Clc1cccc(Cl)c1Cl,inactive
10,O=NN1CCCC1,inactive
11,O=c1[nH]c2ccccc2c(=O)o1,inactive
12,BrCCBr,inactive
13,Oc1ccccc1Cl,inactive
14,O=[N+]([O-])c1ccc(Oc2ccc(Cl)cc2Cl)cc1,inactive
15,NCC(O)c1ccc(O)cc1 (stereo not given),inactive
16,O=c1ccc(=O)[nH][nH]1,inactive
17,O=[N+]([O-])c1ccccc1,inactive
18,CCC[N+](=O)[O-],inactive
19,CC(Br)C(=O)O (stereo not given),inactive
20,O=NN1CCCCCCC1,inactive
